Out of some 68,000 compounds screened, about 2,700 (4%) showed an effect of 50% or more. The list comes from a sample in which strong results are over-represented; it also holds similar structures and randomly drawn compounds.

The test relates to Plasmodium berghei. Description: Screen against P. berghei liver stage (PbLuc), transformed with Luciferase, at 2uM. It is filed as functional, HepG2. As to conditions: tested at 2 uM.
`CCO[C@H]1CCN(S(=O)(=O)c2cn(C)cn2)[C@H]1Cc1ccccc1`: the INHIBITION is listed as -40.45%.
As for `Cc1ccc(C(CC(=O)O)NC(=O)CCc2cccs2)cc1` (centres undefined), the INHIBITION is on record as -34.12%.
Consider `CCC(CN1CCCC1)NC(=O)C1(c2cccc(F)c2)CC1` (centres undefined), for which the INHIBITION is recorded as 6.64%.
Under `c1ccc(Cc2noc(CCNC3CCOC4(CCOCC4)C3)n2)cc1` (centres undefined) stands -7.16%.
The same measure for `O=C(NC[C@]12COC[C@H]1CN(Cc1ccco1)C2)c1ccccc1`: -36.34%; for `CCS(=O)(=O)c1ncc(CN(C)C)n1Cc1ccccc1`: -2.93%.
The same measure for `COCCS(=O)(=O)NCC(C)c1cccc(C)c1` (centres undefined): 72.49%; for `O=S(=O)(c1ccccc1F)N1CCC(Oc2cccnn2)CC1`: 51.31%; for `COc1ccc(OC2CCN(C(=O)CCc3n[nH]c(C)n3)CC2)cc1`: -2.77%.
Turning to `Clc1ccc(-c2ccc(C3CNCCO3)nc2)cc1` (centres undefined), the INHIBITION worked out at 39.65%.
The same measure for `Nc1cc(N2CCC(c3cc(Cc4ccccc4)n[nH]3)CC2)ccn1`: 60.35%.
The same measure for `CCc1nnc2n1CCN(C(=O)CN(C)Cc1ccccc1)C2`: -34.45%; for `Cc1cc(CN(C)C(=O)C(c2cccnc2)N2CCOCC2)n[nH]1` (centres undefined): 39.92%; for `CC1(C(N)=O)CCCN(c2cnccn2)C1` (centres undefined): -4.8%.
The same measure for `Cc1cncc(NC(=O)c2ccc(CN3CC[C@H](O)C3)cc2)c1`: 42.48%; for `Cc1oc(-c2ccco2)nc1CN1CCCC(Cn2cncn2)C1` (centres undefined): 43.7%.
`COc1ccccc1Oc1ncccc1CNC(=O)[C@@H](N)[C@@H](C)O`: the INHIBITION is listed as -4.93%.
Under `Cc1noc(C)c1CN1C(=O)[C@@H]2CC[C@H]1CN(C(=O)c1cscn1)C2` stands -13.89%; under `CC(C)C(=O)N1CC[C@H]2N(C)CC[C@@]2(C(=O)N2CCOCC2)CC1`, 35.34%.
Under `Cc1nc(CC(=O)N2CCc3nnc(N(C)C)cc3C2)cs1` stands 1.6%; under `Cc1nn(C)c2cn(C(C)C(=O)NCc3ccncc3)nc12` (centres undefined), 22.13%; under `O=S(=O)(N1CCC(n2cccc2)CC1)N1CCCC1c1ccco1` (centres undefined), 50.59%.
Consider `CCOc1ncccc1C(=O)NC1CC(=O)N(CC(F)(F)F)C1` (centres undefined), for which the INHIBITION is -27.19%.
The same measure for `COc1ccc(OC2CCN(C(=O)c3ccc(C)[nH]c3=O)CC2)cc1`: 11.95%; for `Cc1cccc(Nc2cccc(C3CCCN(Cc4ncc[nH]4)C3)n2)n1` (centres undefined): 7.02%; for `CCN(CCn1cccn1)Cc1nc(-c2cccc(C)c2)oc1C`: 65.76%.
For `CCSCC(C)NCc1nc(-c2cccnc2)no1` (centres undefined), the INHIBITION is -15.07%.
With `CSCC[C@H](N)C(=O)NCc1cc2n(n1)CCCN(C1CCCCC1)C2`, the INHIBITION is -46.68%.
On to `NS(=O)(=O)c1cnn(CC(=O)Nc2c(Cl)cccc2Cl)c1`, for which the INHIBITION is recorded as 68.04%.
On to `Cc1nccn1C1CCCN(C(=O)CCc2nc(C(C)C)no2)C1` (centres undefined), for which the INHIBITION was found to be 21.71%.
With `O=S(=O)(C1CC1)N1CCc2onc(COc3ccccn3)c2C1`, the INHIBITION worked out at 16.03%.
With `O=C(CCCc1ccccn1)NCC(O)c1c(F)cccc1F` (centres undefined), the INHIBITION stood at 17.98%.
With `CCN(C)C[C@@H]1CN(S(=O)(=O)c2ccc(C#N)cc2)C[C@@H]1CO`, the INHIBITION is 14.82%.
The same measure for `COC1CC2(CCN(Cc3ccc4c(c3)OCO4)CC2)C1`: 69.22%; for `COc1ccccc1C(=O)NC(CC(=O)O)c1cccs1` (centres undefined): 24.31%; for `O=C(C1CCC1)N1CCN(Cc2ccc(F)cc2)[C@H]2CS(=O)(=O)C[C@H]21`: 5.17%.
The same measure for `O=C1CC[C@H]2CN(Cc3ncc[nH]3)CC[C@H]2N1CC1CCNCC1`: 17.37%.
The same measure for `COCCN1C(=O)[C@@H]2CC[C@H]1CN(C(=O)COc1ccc(F)c(Cl)c1)C2`: 38.83%; for `CN1C(=O)c2ccc(C(=O)N(Cc3cnn(C)c3)C3CC3)cc2C1=O`: 21.14%; for `CC(C)NS(=O)(=O)c1cc(C(=O)O)cc(-c2ccccc2CO)c1`: 76.6%.
As for `O=C(O)c1cc2n(n1)CCCN(C(=O)CCc1c[nH]c3ccccc13)C2`, the INHIBITION is recorded as 6.72%.
Under `CN(C)C[C@@H]1CN(C(=O)c2cc(-c3ccccc3)n[nH]2)C[C@@H]1CO` stands -40.44%.
As to `O=C1CC(c2ccccc2)c2c(n3ccsc3nc2=O)N1` (centres undefined), the INHIBITION is given as 73.66%.
The same measure for `Cn1cc(N2C[C@@H]3CN(CC4CCOCC4)C[C@@H]3C2=O)cn1`: -1.69%.
The same measure for `CN(C)S(=O)(=O)N1CCO[C@H]2[C@H](Oc3cccnc3)CC[C@@H]21`: -16.75%; for `O=C(CC1COCCN1)N1CCC2(CCc3ccccc32)CC1` (centres undefined): 50.32%; for `O=C1CN(C(=O)CN(CC2CCC2)CC(F)(F)F)CCN1`: 19.92%.
Under `COCCN1CC(Nc2nc(C3CCCC3)nc3c2cnn3C)CC1=O` (centres undefined) stands 40.4%.
As for `COc1ccc(Cl)cc1C(=O)N1C[C@H](C(C)C)[C@@H](N)C1`, the INHIBITION is given as 5.88%.
The same measure for `CN1CCN(C(=O)C2CCN(c3cccnn3)C2)CC1` (centres undefined): 33.64%; for `CC(=O)N1CCN(CCNc2ncc(Br)cc2C)CC1`: 12.43%; for `O=C(N[C@@H]1CN[C@H]2CCCO[C@H]21)c1cccnc1`: 33.69%.
Under `Cc1cc(N2CCCC(O)(CN(C)C)CC2)nc(-c2ccccc2)n1` (centres undefined) stands 1.06%.
For `CC(=O)NC(C(=O)N(C)Cc1nnc2n1CCC2)C(C)C` (centres undefined), the INHIBITION is recorded as -63.33%.

Values taken from ChEMBL document CHEMBL4513216, “Probing the Open Global Health Chemical Diversity Library for Multistage-Active Starting Points for Next-Generation Antimalarials” (ACS Infect Dis, 2020).
